Source: PubChem BioAssay (NCATS)
Results filed as inconclusive are left out. Active and inactive are the calls of the source. Unless noted, calls come from the whole dose curve; as a rule, active = well fitted curve in the direction sought with a large enough effect; inconclusive = small, poorly fitted or top-dose-only effect, or another doubt; inactive = no such curve, though single readings can be large; an effect the other way counts as inactive or inconclusive.

Assays:
[1] = target: Rap guanine nucleotide exchange factor 3 (Homo sapiens) (UniProt O95398); test: Confirmatory qHTS for antagonist of cAMP-regulated guanine nucleotide exchange factor 3 (EPAC1) (AID 1645880);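 note: plate controls were DMSO only for no effect and full effect of the ATA control for full effect; nearly all actives have a fitted effect of over 55% in size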
Rap guanine nucleotide exchange factor 3 (Homo sapiens), sequence (O95398 whole entry, looked up): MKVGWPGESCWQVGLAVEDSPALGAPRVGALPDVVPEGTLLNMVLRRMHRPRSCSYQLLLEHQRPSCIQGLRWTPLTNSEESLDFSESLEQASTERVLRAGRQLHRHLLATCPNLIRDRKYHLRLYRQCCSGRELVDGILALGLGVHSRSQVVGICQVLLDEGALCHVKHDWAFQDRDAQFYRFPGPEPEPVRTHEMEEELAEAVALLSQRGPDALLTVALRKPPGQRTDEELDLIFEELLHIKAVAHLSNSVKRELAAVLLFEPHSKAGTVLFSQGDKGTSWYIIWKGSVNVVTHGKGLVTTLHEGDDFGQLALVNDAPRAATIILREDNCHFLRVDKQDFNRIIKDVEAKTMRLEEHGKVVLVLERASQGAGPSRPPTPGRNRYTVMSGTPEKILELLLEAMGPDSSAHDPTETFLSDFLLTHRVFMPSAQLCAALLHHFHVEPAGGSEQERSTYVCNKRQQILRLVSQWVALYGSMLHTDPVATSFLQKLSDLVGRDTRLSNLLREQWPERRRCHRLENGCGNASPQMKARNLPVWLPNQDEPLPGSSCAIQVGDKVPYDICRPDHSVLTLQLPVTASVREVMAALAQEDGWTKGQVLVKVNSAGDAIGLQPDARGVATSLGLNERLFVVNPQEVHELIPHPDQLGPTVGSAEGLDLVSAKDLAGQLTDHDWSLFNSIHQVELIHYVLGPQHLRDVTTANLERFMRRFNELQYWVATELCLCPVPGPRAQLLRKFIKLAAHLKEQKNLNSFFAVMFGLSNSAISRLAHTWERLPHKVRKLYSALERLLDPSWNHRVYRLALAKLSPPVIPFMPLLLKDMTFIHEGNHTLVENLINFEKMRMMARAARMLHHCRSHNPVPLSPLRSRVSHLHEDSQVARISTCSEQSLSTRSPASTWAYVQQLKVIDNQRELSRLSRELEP
Outline: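 Nucleotide exchange uses 100 nM EPAC1, 250 nM RAP1B-BODIPY-GDP and 50 uM GDP, with compounds in a concentration-titration series. After 5 min at room temperature, fluorescence (480 nm ex/540 nm em) is read every 5 min for 30 min. Data are normalized to control ATA and DMSO.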

[2] = target: Rap guanine nucleotide exchange factor 3 (Homo sapiens) (UniProt O95398); test: Confirmatory qHTS for agonist of cAMP-regulated guanine nucleotide exchange factor 3 (EPAC1) (AID 1645881);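 note: EPAC1 catalysed release of BODIPY-GDP from Rap1B seen as fluorescence loss; 100% = effect of cAMP agonist control; nearly all actives have a fitted effect of over 75% in size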
[3] = target: Rap guanine nucleotide exchange factor 4 (Homo sapiens) (UniProt Q8WZA2); test: Confirmatory qHTS for agonist of cAMP-regulated guanine nucleotide exchange factor 4 (EPAC2) (AID 1645884);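 note: nucleotide exchange releases bodipy-GDP from Rap1 and this lowers its fluorescence; % is set by controls: 0 for no effect and ±100 for the full control effect; nearly all actives have a fitted effect of over 65% in size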
Rap guanine nucleotide exchange factor 4 (Homo sapiens), sequence (Q8WZA2 whole entry, looked up): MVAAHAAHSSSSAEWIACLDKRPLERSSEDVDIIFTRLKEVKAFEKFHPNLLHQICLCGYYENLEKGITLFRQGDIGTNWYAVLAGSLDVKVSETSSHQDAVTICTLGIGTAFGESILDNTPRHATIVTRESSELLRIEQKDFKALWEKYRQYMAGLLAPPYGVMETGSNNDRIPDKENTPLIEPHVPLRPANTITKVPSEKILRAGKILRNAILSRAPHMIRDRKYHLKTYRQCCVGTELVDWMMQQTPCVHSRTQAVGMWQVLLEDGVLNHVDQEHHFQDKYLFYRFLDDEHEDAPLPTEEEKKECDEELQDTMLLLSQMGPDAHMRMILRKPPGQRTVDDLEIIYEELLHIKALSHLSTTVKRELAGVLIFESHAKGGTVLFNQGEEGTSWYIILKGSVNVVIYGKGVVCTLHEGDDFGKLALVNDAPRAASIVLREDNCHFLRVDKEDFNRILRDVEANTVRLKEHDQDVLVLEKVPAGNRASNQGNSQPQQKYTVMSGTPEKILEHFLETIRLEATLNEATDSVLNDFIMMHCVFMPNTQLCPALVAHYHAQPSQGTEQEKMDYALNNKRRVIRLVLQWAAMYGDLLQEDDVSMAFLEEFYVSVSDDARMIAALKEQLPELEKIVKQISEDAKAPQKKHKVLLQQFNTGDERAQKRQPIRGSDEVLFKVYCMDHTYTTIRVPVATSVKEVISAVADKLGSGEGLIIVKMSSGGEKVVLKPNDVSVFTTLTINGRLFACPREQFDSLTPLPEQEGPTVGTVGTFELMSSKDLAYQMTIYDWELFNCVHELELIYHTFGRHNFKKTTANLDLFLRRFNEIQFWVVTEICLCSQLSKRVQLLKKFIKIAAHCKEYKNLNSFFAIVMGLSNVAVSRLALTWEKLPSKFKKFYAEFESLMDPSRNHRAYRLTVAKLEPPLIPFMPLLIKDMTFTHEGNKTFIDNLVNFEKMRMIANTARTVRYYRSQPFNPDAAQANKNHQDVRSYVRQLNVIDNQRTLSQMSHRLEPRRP

[4] = target: Rap guanine nucleotide exchange factor 4 (Homo sapiens) (UniProt Q8WZA2); test: Confirmatory qHTS for antagonist of cAMP-regulated guanine nucleotide exchange factor 4 (EPAC2) (AID 1645885); note: % is set by controls: 0 for no effect and ±100 for the full control effect; nearly all actives have a fitted effect of over 25% in size
[5] = target: Rap guanine nucleotide exchange factor 3 (Homo sapiens) (UniProt O95398); test: Counterscreen qHTS for antagonist of cAMP-regulated guanine nucleotide exchange factor 3 (EPAC1) (AID 1645888);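 note: fluorescence loss as bound BODIPY-GDP is released from Rap1B; % of control where 0% means no effect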
Outline: (§1)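 Rap1B-BODIPY-GDP 250 nM + GDP 50 uM; cpds 7-pt, final 9.74 nM–152 uM (activator mode) or from 7.32 nM upwards (inhibitor mode); RT; FI 480/540 nm at 5 and 30 min, then ± cAMP, reread.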

[6] = target: ATP-dependent 6-phosphofructokinase (Trypanosoma brucei brucei) (UniProt O15648); test: qHTS Assay to Find Inhibitors of T. brucei phosphofructokinase: hit validation (AID 492961);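 note: luminescence reports ADP formed as PFK phosphorylates fructose-6-phosphate with ATP; % is set by controls: 0 for no effect and ±100 for the full control effect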
ATP-dependent 6-phosphofructokinase (Trypanosoma brucei brucei), sequence (O15648 whole entry, looked up): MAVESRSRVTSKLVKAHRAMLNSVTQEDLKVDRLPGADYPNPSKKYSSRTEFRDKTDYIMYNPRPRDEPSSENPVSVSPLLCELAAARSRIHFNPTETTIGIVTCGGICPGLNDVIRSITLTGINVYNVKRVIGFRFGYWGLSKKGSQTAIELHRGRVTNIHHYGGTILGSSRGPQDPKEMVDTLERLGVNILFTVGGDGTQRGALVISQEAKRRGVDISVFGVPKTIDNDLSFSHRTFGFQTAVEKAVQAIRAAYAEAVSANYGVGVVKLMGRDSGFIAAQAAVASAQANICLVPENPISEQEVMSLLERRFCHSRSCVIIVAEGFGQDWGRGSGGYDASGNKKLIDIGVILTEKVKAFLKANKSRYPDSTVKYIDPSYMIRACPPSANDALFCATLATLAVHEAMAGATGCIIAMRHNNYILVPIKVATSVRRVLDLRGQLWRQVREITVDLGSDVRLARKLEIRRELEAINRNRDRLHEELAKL
Outline: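 Measures ADP output of PFK (1.25 nM) at 0.1 mM ATP, 0.5 mM F6P, pH 8.0 TEA buffer with 5 mM MgCl2. No-enzyme wells define full inhibition; uninhibited enzyme wells define zero.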

[7] = target: Ubiquitin carboxyl-terminal hydrolase 1 (Homo sapiens) (UniProt O94782); test: Inhibitors of USP1/UAF1: Pilot qHTS (AID 504865);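 note: rhodamine fluorescence freed from ubiquitin-rhodamine substrate followed over time; top concentration of the series differs between compounds; % is set by controls: 0 for no effect and ±100 for the full control effect; nearly all actives have a fitted effect of over 35% in size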
Ubiquitin carboxyl-terminal hydrolase 1 (Homo sapiens), sequence (O94782 whole entry, looked up): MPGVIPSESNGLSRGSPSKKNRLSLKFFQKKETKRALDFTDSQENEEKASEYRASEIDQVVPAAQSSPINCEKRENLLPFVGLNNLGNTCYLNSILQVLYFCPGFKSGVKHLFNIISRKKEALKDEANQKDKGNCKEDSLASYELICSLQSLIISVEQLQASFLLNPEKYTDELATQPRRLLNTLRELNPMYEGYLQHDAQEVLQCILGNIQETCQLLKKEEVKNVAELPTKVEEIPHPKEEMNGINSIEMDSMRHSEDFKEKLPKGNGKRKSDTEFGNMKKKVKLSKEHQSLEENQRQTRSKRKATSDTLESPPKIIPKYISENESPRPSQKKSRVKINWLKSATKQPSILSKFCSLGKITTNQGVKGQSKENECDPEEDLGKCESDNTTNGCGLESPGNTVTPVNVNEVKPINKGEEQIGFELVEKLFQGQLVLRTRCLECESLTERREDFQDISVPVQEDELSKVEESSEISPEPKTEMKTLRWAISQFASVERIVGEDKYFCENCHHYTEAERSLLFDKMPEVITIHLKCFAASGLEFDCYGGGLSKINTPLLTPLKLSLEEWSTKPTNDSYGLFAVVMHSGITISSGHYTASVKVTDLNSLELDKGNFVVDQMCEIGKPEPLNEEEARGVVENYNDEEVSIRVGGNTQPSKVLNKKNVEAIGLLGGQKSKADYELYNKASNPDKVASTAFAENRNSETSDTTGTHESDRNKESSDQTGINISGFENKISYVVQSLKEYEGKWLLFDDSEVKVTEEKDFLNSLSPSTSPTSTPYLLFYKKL
Outline: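 USP1/UAF1 complex at 1 nM preincubated 15 min at room temperature with compound, then Ub-Rho substrate added at 150 nM final. Fluorescence (480/540 nm) read kinetically in 50 mM HEPES pH 7.8, 0.5 mM EDTA, 1 mM TCEP, 0.1 mg/ml BSA, 0.01% Tween-20.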

[8] = target: Luciferin 4-monooxygenase (Photinus pyralis) (UniProt P08659); test: Biochemical firefly luciferase enzyme assay for NPC (AID 624030);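 note: purified P. pyralis luciferase at 10 nM with luciferin and ATP substrate; 0% = DMSO and -100% = full luciferase inhibition by PTC124 control; nearly all actives have a fitted effect of over 70% in size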
Luciferin 4-monooxygenase (Photinus pyralis), sequence (P08659 whole entry, looked up): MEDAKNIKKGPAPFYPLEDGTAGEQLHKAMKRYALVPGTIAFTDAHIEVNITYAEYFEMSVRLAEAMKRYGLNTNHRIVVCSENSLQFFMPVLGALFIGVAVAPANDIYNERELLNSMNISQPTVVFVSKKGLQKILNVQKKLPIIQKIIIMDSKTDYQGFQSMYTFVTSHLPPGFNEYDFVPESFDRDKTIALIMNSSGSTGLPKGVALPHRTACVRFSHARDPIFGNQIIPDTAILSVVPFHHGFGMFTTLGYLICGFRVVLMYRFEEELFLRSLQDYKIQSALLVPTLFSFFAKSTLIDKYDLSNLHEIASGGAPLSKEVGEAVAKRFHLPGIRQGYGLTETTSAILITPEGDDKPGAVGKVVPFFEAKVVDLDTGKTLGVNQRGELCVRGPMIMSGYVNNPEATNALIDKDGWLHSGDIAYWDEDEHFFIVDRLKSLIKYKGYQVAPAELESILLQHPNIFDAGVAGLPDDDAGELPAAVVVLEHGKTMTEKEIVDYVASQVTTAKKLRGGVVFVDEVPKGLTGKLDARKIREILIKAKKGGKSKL
Outline: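 Direct inhibition of firefly luciferase enzyme (10 nM final, 50 mM Tris Acetate) assessed by luminescence within 5 minutes. Percent activity scaled between DMSO and PTC124 positive control, with concentration-effect curves classified by fit quality and response.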

[9] = S16 Schwann cell PMP22 intronic element beta-lactamase assay (AID 624044; calls by dose curve;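 note: 0% = DMSO and -100% = potassium clavulanate positive control; nearly all actives have a fitted effect of over 15% in size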); conditions: S16 rat Schwann cells, PMP22 element beta-lactamase FRET, 24 h; ratio activity, negative = inhibition: at 38.3 µM (top of the series) unless noted
Outline: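 Rat S16 Schwann cells with beta-Lac driven by a PMP22 intronic element, compound-treated 24 h at 37 °C. LiveBLAzer FRET B/G read: 460 nm normalized to potassium clavulanate vs DMSO; 535 nm FRET as viability; concentration-effect curves classified.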

[10] = Primary qHTS to identify inhibitors of SARS-CoV-2 cell entry (AID 1645846; calls by dose curve; note: potency is the fitted concentration of half-maximal effect; nearly all actives have a fitted effect of over 45% in size); conditions: SARS-CoV-2 pseudovirus cell entry assay, luminescence; activity change, negative = inhibition: at 57.1 µM (top of the series) unless noted
Outline: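 HEK293 cells stably expressing human ACE2, pre-treated 1 h with compound, then infected with MLV particles pseudotyped with Wuhan-Hu-1 spike (C-terminal 19-aa truncation). Luciferase luminescence after 48 h at 37 °C, normalised to spike PP and bald PP.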

[11] = target: Phospholipid hydroperoxide glutathione peroxidase GPX4 (Homo sapiens) (UniProt P36969); test: Primary qHTS Assay for Inhibitors of Recombinant Selenoprotein Glutathione Peroxidase 4 (GPX4) (AID 1845192); note: % is set by controls: 0 for no effect and ±100 for the full control effect; nearly all actives have a fitted effect of over 65% in size
Phospholipid hydroperoxide glutathione peroxidase GPX4 (Homo sapiens), sequence (P36969 whole entry, looked up): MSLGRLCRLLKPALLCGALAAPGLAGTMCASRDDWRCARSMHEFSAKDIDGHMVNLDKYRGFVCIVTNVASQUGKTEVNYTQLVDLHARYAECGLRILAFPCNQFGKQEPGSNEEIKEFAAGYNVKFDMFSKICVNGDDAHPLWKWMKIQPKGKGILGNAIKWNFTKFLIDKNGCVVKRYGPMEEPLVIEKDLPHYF
Outline: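 NADPH consumption, followed by fluorescence at 340/450 nm between 0 and 15 min, reports GPX4 activity via coupled glutathione reductase (100 nM). Enzyme 200 nM was pre-exposed to compound 30 min; 0.5 mM cumene hydroperoxide and 1 mM GSH served as substrates.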

[12] = qHTS profiling for inhibitors of Plasmodium falciparum proliferation (AID 504749); note: nearly all actives have a fitted effect of over 60% in size; note: potency is the fitted concentration of half-maximal effect;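 for activity, negative = inhibition: 0% = DMSO vehicle and full inhibition = artemisinin control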; conditions: P. falciparum in erythrocytes, SYBR Green DNA, 72 h, at 28.7 µM (top of the series)
Outline: (§2)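 Infected RBCs, 0.3% parasitemia/2.5% Hct final; cpd 72 h, 37 C, 5% CO2; lysis buffer with saponin/triton/SYBR Green I, o/n RT dark; FI 485/535; norm. to artemisinin (0.29 uM) and DMSO.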

3D7 = test: as above; conditions: P. falciparum in erythrocytes, SYBR Green DNA, 72 h; series mostly up to 28.7 µM
Outline: as §2

7G8 = test: as above; conditions: P. falciparum in erythrocytes, SYBR Green DNA, 72 h; series mostly up to 12.8 µM
Outline: as §2

AA1029 = test: as above; conditions: P. falciparum in erythrocytes, SYBR Green DNA, 72 h; series mostly up to 28.7 µM
Outline: as §2

ATS189 = test: as above; conditions: P. falciparum in erythrocytes, SYBR Green DNA, 72 h; series mostly up to 28.7 µM
Outline: as §2

ATS95 = test: as above; conditions: P. falciparum in erythrocytes, SYBR Green DNA, 72 h; series mostly up to 28.7 µM
Outline: as §2

C2A = test: as above; conditions: P. falciparum in erythrocytes, SYBR Green DNA, 72 h; series mostly up to 28.7 µM
Outline: as §2

CP185 = test: as above; conditions: P. falciparum in erythrocytes, SYBR Green DNA, 72 h; series mostly up to 28.7 µM
Outline: as §2

CP191 = test: as above; conditions: P. falciparum in erythrocytes, SYBR Green DNA, 72 h; series mostly up to 28.7 µM
Outline: as §2

CP192 = test: as above; conditions: P. falciparum in erythrocytes, SYBR Green DNA, 72 h; series mostly up to 28.7 µM
Outline: as §2

CP194 = test: as above; conditions: P. falciparum in erythrocytes, SYBR Green DNA, 72 h; series mostly up to 28.7 µM
Outline: as §2

CP201 = test: as above; conditions: P. falciparum in erythrocytes, SYBR Green DNA, 72 h; series mostly up to 28.7 µM
Outline: as §2

CP211 = test: as above; conditions: P. falciparum in erythrocytes, SYBR Green DNA, 72 h; series mostly up to 28.7 µM
Outline: as §2

CP215 = test: as above; conditions: P. falciparum in erythrocytes, SYBR Green DNA, 72 h; series mostly up to 28.7 µM
Outline: as §2

CP217 = test: as above; conditions: P. falciparum in erythrocytes, SYBR Green DNA, 72 h; series mostly up to 28.7 µM
Outline: as §2

CP238 = test: as above; conditions: P. falciparum in erythrocytes, SYBR Green DNA, 72 h; series mostly up to 28.7 µM
Outline: as §2

CP247 = test: as above; conditions: P. falciparum in erythrocytes, SYBR Green DNA, 72 h; series mostly up to 28.7 µM
Outline: as §2

CP250 = test: as above; conditions: P. falciparum in erythrocytes, SYBR Green DNA, 72 h; series mostly up to 12.8 µM
Outline: as §2

CP252 = test: as above; conditions: P. falciparum in erythrocytes, SYBR Green DNA, 72 h; series mostly up to 12.8 µM
Outline: as §2

CP256 = test: as above; conditions: P. falciparum in erythrocytes, SYBR Green DNA, 72 h; series mostly up to 28.7 µM
Outline: as §2

CP260 = test: as above; conditions: P. falciparum in erythrocytes, SYBR Green DNA, 72 h; series mostly up to 28.7 µM
Outline: as §2

CP262 = test: as above; conditions: P. falciparum in erythrocytes, SYBR Green DNA, 72 h; series mostly up to 28.7 µM
Outline: as §2

CP265 = test: as above; conditions: P. falciparum in erythrocytes, SYBR Green DNA, 72 h; series mostly up to 12.8 µM
Outline: as §2

CP266 = test: as above; conditions: P. falciparum in erythrocytes, SYBR Green DNA, 72 h; series mostly up to 12.8 µM
Outline: as §2

CP268 = test: as above; conditions: P. falciparum in erythrocytes, SYBR Green DNA, 72 h; series mostly up to 28.7 µM
Outline: as §2

CP269 = test: as above; conditions: P. falciparum in erythrocytes, SYBR Green DNA, 72 h; series mostly up to 28.7 µM
Outline: as §2

CP286 = test: as above; conditions: P. falciparum in erythrocytes, SYBR Green DNA, 72 h; series mostly up to 28.7 µM
Outline: as §2

CP291 = test: as above; conditions: P. falciparum in erythrocytes, SYBR Green DNA, 72 h; series mostly up to 28.7 µM
Outline: as §2

CP297 = test: as above; conditions: P. falciparum in erythrocytes, SYBR Green DNA, 72 h; series mostly up to 28.7 µM
Outline: as §2

CP305 = test: as above; conditions: P. falciparum in erythrocytes, SYBR Green DNA, 72 h; series mostly up to 28.7 µM
Outline: as §2

CP315 = test: as above; conditions: P. falciparum in erythrocytes, SYBR Green DNA, 72 h; series mostly up to 28.7 µM
Outline: as §2

CP325 = test: as above; conditions: P. falciparum in erythrocytes, SYBR Green DNA, 72 h; series mostly up to 28.7 µM
Outline: as §2

CP329 = test: as above; conditions: P. falciparum in erythrocytes, SYBR Green DNA, 72 h; series mostly up to 28.7 µM
Outline: as §2

CP335 = test: as above; conditions: P. falciparum in erythrocytes, SYBR Green DNA, 72 h; series mostly up to 12.8 µM
Outline: as §2

DIV14 = test: as above; conditions: P. falciparum in erythrocytes, SYBR Green DNA, 72 h; series mostly up to 28.7 µM
Outline: as §2

Dd2 = test: as above; conditions: P. falciparum in erythrocytes, SYBR Green DNA, 72 h; series mostly up to 28.7 µM
Outline: as §2

ECU = test: as above; conditions: P. falciparum in erythrocytes, SYBR Green DNA, 72 h; series mostly up to 28.7 µM
Outline: as §2

FAB9 = test: as above; conditions: P. falciparum in erythrocytes, SYBR Green DNA, 72 h; series mostly up to 28.7 µM
Outline: as §2

GB4 = test: as above; conditions: P. falciparum in erythrocytes, SYBR Green DNA, 72 h; series mostly up to 28.7 µM
Outline: as §2

ICS = test: as above; conditions: P. falciparum in erythrocytes, SYBR Green DNA, 72 h; series mostly up to 28.7 µM
Outline: as §2

JCK = test: as above; conditions: P. falciparum in erythrocytes, SYBR Green DNA, 72 h; series mostly up to 28.7 µM
Outline: as §2

P94_40 = test: as above; conditions: P. falciparum in erythrocytes, SYBR Green DNA, 72 h; series mostly up to 28.7 µM
Outline: as §2

PC49 = test: as above; conditions: P. falciparum in erythrocytes, SYBR Green DNA, 72 h; series mostly up to 28.7 µM
Outline: as §2

TAB109 = test: as above; conditions: P. falciparum in erythrocytes, SYBR Green DNA, 72 h; series mostly up to 12.8 µM
Outline: as §2

TAB113 = test: as above; conditions: P. falciparum in erythrocytes, SYBR Green DNA, 72 h; series mostly up to 28.7 µM
Outline: as §2

[13] = target: Rap guanine nucleotide exchange factor 3 (Homo sapiens) (UniProt O95398); test: Counterscreen qHTS for agonist of cAMP-regulated guanine nucleotide exchange factor 3 (EPAC1) (AID 1645889); note: % of control where 0% means no effect; nearly all actives have a fitted effect of over 40% in size
Outline: as §1

Nc1c(C(=O)Nc2ccc(Br)cc2F)sc2nc3c(cc12)N1CCC3CC1
inactive: Potency [1] | Potency [2] | Potency [3] | activity change, negative = inhibition [4] -17.9% [at 12.7 µM] | outcome [5]

C[C@]12CC[C@H](O)C[C@H]1CCC1C2CC[C@]2(C)[C@@H](c3ccc(=O)oc3)C[C@H]3O[C@]132 (stereo partly drawn)
active: Potency [10] 7.08 µM | Potency (7G8) 11.2 µM | Potency (DIV14) 13.5 µM | Potency (ICS) 7.08 µM
inactive: Potency [6] | Potency [7] | Potency [8] | Potency [9] | Potency [11] | activity, negative = inhibition ([12]; parasite line A) -25.7% | activity, negative = inhibition ([12]; parasite line B) -8.73% | Potency (3D7) | Potency (AA1029) | Potency (ATS189) | Potency (ATS95) | Potency (C2A) | Potency (CP185) | Potency (CP191) | Potency (CP192) | Potency (CP194) | Potency (CP201) | Potency (CP211) | Potency (CP215) | Potency (CP217) | Potency (CP238) | Potency (CP247) | Potency (CP250) | Potency (CP252) | Potency (CP256) | Potency (CP260) | Potency (CP262) | Potency (CP265) | Potency (CP266) | Potency (CP268) | Potency (CP269) | Potency (CP286) | Potency (CP291) | Potency (CP297) | Potency (CP305) | Potency (CP315) | Potency (CP325) | Potency (CP329) | Potency (CP335) | Potency (Dd2) | Potency (ECU) | Potency (FAB9) | Potency (GB4) | Potency (JCK) | Potency (P94_40) | Potency (PC49) | Potency (TAB109) | Potency (TAB113)

COC(=O)C1=C(c2cc3ccccc3s2)C[C@@H]2CC[C@H]1N2C(=O)NC1CC1
inactive: Potency [1] | Potency [2] | Potency [3] | Potency [4] | outcome [5] | Potency [13]
